In PubChem BioAssay (NCI):
About 83,000 compounds went through this panel and 20% of them were active in at least one assay; those are over-represented in the sample as a whole.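 Values shown are percent growth following 48 h exposure of cells in 96-well plates to a single concentration of compound; below 10 was considered active.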 A number with no mark means an inactive call. Active and inactive are the calls of the source. Where a SMILES comes first, the peptide text is derived from it. Bridges are numbered along the chain shown (N, C = ends). [ ]: non-standard residue; d: D form. The star is where a group is joined. ξ: configuration not given here. ξNMePhe(4-NMe2) = CNC(Cc1ccc(N(C)C)cc1)C(=O)O; Picolinoyl(3-OH) = O=C(c1ncccc1O)*; ξPip(4-oxo) = O=C1CCNC(C(=O)O)C1; Phg = N[CH](C(=O)O)c1ccccc1; Abu = CC[CH](N)C(=O)O

system: UACC-62 melanoma; experiment: NCI-60 one-dose screen, 48 h (100 = growth as untreated, 0 = no growth, -100 = all killed); conditions: 10 µM unless noted

Compound	growth [%]
Cc1cc2ccccc2c(O)c1C#N	97.7
OCCN1CCOCC1	103
CC(=O)Oc1ccc(Br)cc1C(=O)O	98.6
C#CCSc1nnnn1-c1ccc(Br)c(C)c1	65.6
c1ccc2c(c1)Sc1ccccc1S2	102

system: LOX IMVI melanoma; experiment: as above; conditions: 10 µM

Compound	growth
N#CC1(Nc2ccc3c4c(cccc24)CC3)CCCCC1	97.6%
CCCC1(c2ccccc2)NC(=O)NC1=O (configuration not stated)	105%
O=C(NN=C1CCCCC1)C(=O)NN=C1CCCCC1	113%
CC1CCCC(CC(N)=O)CC1 (configuration not stated)	101%
CC(=O)OC(OC(C)=O)C1CCCO1 (configuration not stated)	89.7%
CCOc1ccc(/C=N/N=C(N)N)cc1OCC	101%
COc1ccc2c(NCCCCCCCCNc3c4ccccc4nc4cc(OC)ccc34)c3ccccc3nc2c1	-98.6% (active)
Nc1ncnc2[nH]ncc12	1.37% (active)
Cc1ccc(C(=O)c2ccccc2)c(C)c1	93.7%
O=C(c1ccc(Cl)cc1)c1ccccc1Cl	96.2%
COc1cc2c(cc1O)CC[C@@H]1C2CC[C@@]2(C)C1CC[C@@H]2O (some centres not stated)	48%
CC(=O)OCC1=CC2OC(=O)C3=COC(OC4OC(CO)C(O)C(O)C4O)C1C32 (configuration not stated)	111%
CC1(C)N=C(N)N=C(N)N1c1cccc(Br)c1	20.2%
C/C(=C\c1ccc([N+](=O)[O-])cc1)C(=O)O	98.6%
Oc1ccccc1-c1nnco1	87.7%
CO[C@H]1C[C@@H]2CC[C@@H](C)[C@@](O)(O2)C(=O)C(=O)N2CCCC[C@H]2C(=O)O[C@H]([C@H](C)C[C@@H]2CC[C@@H](O)[C@H](OC)C2)CC(=O)[C@H](C)C=C(C)[C@@H](O)[C@@H](OC)C(=O)[C@H](C)C[C@H](C)/C=C/C=C/C=C1C	51.9%
Cc1cccc(C(=O)N(C(C)C)C(C)C)c1	96.1%
CC1(C)/C(=C\CO)C2CCC1C2 (configuration not stated)	107%
CN(C)c1ccc(S(=O)(=O)O)cc1	102%
O=[N+]([O-])c1ccc(/C=C/C=C/c2ccccc2)c(Cl)c1	98%

Compound	growth
N#CSc1cc(S(N)(=O)=O)ccc1N	99.9%
CCC1NC(=O)C(NC(=O)c2ncccc2O)C(C)OC(=O)C(c2ccccc2)NC(=O)C2CC(=O)CCN2C(=O)C(Cc2ccc(N(C)C)cc2)N(C)C(=O)C2CCCN2C1=O (configuration not stated) (tested in a mixture with another compound) ({Picolinoyl(3-OH)}-T[Abu]P[ξNMePhe(4-NMe2)][ξPip(4-oxo)][Phg]; ester 1-C; configuration not given here)	49.2%
C=CCNc1ccccc1	93.7%
CCOC(=O)C(CCC(C)C)C(=O)OCC	115%
COc1cccc(Sc2ccc([N+](=O)[O-])c3no[n+]([O-])c23)c1	28.9%
CC1CC(O)CC(C)(C)C1 (configuration not stated)	102%
Oc1ccccc1O	85.3%
Clc1ccc(-c2n[nH]c3c2Cc2ccccc2-3)cc1Cl	97.4%
CC1OC(Oc2c(-c3ccc(O)c(O)c3)oc3cc(O)cc(O)c3c2=O)C(O)C(O)C1O (configuration not stated)	97.1%
O=c1[nH]nc(SC2CCCCC2)c(=O)[nH]1	92.8%
CC(C)C1CCCCC1O (configuration not stated)	96.3%
CCC(C#N)(CC)c1ccccc1	97.9%
CC(=O)c1ccc(C(C)(C)C)cc1	98.5%
CC(C)OC(=O)c1cc(NC(=S)OC(C)C)ccc1Cl	93.4%
Cc1cc2ccccc2c(O)c1C#N	94.4%
OCCN1CCOCC1	105%
CC(=O)Oc1ccc(Br)cc1C(=O)O	94.6%
C#CCSc1nnnn1-c1ccc(Br)c(C)c1	97.4%
c1ccc2c(c1)Sc1ccccc1S2	98.2%

system: SK-MEL-28 melanoma; experiment: as above; conditions: 10 µM

Compound	growth
N#CC1(Nc2ccc3c4c(cccc24)CC3)CCCCC1	103%
CCCC1(c2ccccc2)NC(=O)NC1=O (configuration not stated)	104%
O=C(NN=C1CCCCC1)C(=O)NN=C1CCCCC1	100%
CC1CCCC(CC(N)=O)CC1 (configuration not stated)	119%
CC(=O)OC(OC(C)=O)C1CCCO1 (configuration not stated)	97%
CCOc1ccc(/C=N/N=C(N)N)cc1OCC	92.4%
COc1ccc2c(NCCCCCCCCNc3c4ccccc4nc4cc(OC)ccc34)c3ccccc3nc2c1	-100% (active)
Nc1ncnc2[nH]ncc12	28.5%
Cc1ccc(C(=O)c2ccccc2)c(C)c1	109%
O=C(c1ccc(Cl)cc1)c1ccccc1Cl	129%
CC1(C)N=C(N)N=C(N)N1c1cccc(Br)c1	72.5%
C/C(=C\c1ccc([N+](=O)[O-])cc1)C(=O)O	111%
Oc1ccccc1-c1nnco1	101%
Cc1cccc(C(=O)N(C(C)C)C(C)C)c1	103%
CC1(C)/C(=C\CO)C2CCC1C2 (configuration not stated)	115%
CN(C)c1ccc(S(=O)(=O)O)cc1	110%
O=[N+]([O-])c1ccc(/C=C/C=C/c2ccccc2)c(Cl)c1	106%

Compound	growth
C=CCNc1ccccc1	99.9%
CCOC(=O)C(CCC(C)C)C(=O)OCC	107%
COc1cccc(Sc2ccc([N+](=O)[O-])c3no[n+]([O-])c23)c1	55%
CC1CC(O)CC(C)(C)C1 (configuration not stated)	112%
Oc1ccccc1O	101%
Clc1ccc(-c2n[nH]c3c2Cc2ccccc2-3)cc1Cl	114%
CC1OC(Oc2c(-c3ccc(O)c(O)c3)oc3cc(O)cc(O)c3c2=O)C(O)C(O)C1O (configuration not stated)	105%
O=c1[nH]nc(SC2CCCCC2)c(=O)[nH]1	94.8%
CC(C)C1CCCCC1O (configuration not stated)	116%
CCC(C#N)(CC)c1ccccc1	108%
CC(=O)c1ccc(C(C)(C)C)cc1	120%
Cc1cc2ccccc2c(O)c1C#N	115%
OCCN1CCOCC1	105%
CC(=O)Oc1ccc(Br)cc1C(=O)O	124%
C#CCSc1nnnn1-c1ccc(Br)c(C)c1	124%
c1ccc2c(c1)Sc1ccccc1S2	110%
